# Test results published in publication PMC7862700, “An all-to-all approach to the identification of sequence-specific readers for epigenetic DNA modifications on cytosine”.
# Assays:
# Test in all cases: DAPPL (digital affinity profiling via proximity ligation, sequencing); 10 mM Tris-HCl pH 7.5, 50 mM NaCl, 1 mM DTT, 4% glycerol, room temperature, 30 min; GST-TFs on glutathione beads, 16-mer random dsDNA library, 0.1% formaldehyde crosslink after washing; high values mean tight binding
# FLI1 = target: T1, FLI1 (Homo sapiens, UniProt Q01543 1-452); conditions: protein: recombinant; tags: N-terminal GST; dsDNA, one strand shown
# T1 sequence: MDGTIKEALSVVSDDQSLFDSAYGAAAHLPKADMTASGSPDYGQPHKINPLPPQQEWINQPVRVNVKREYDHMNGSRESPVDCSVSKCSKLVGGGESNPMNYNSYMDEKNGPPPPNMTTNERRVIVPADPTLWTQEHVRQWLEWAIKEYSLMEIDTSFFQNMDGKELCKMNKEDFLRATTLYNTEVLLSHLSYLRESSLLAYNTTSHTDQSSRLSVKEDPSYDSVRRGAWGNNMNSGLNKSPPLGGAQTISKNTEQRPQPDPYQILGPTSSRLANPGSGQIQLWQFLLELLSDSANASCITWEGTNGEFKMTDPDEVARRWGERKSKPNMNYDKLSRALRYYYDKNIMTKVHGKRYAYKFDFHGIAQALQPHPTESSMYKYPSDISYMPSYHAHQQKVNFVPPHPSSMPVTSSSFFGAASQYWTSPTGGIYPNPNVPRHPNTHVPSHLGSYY
# How it was run: (§1)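 Human transcription factors fused to GST were expressed in yeast, captured on glutathione beads, given DNA barcodes and pooled with a GST-only negative control. Pools were incubated with 200 nmole of a 16-mer random double-stranded DNA library in Tris/NaCl/DTT/glycerol buffer at room temperature for 30 min. They were then washed, crosslinked with 0.1% formaldehyde, proximity-ligated (BsaI/T4 ligase, 1 h, 37 °C), PCR-amplified and sequenced on an Illumina NextSeq500. Binding signal is each 6-mer's read frequency for a factor divided by its frequency for the GST control.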
# ELK1 = target: T2, ELK1 (Homo sapiens, UniProt P19419 1-428); conditions: protein: recombinant; tags: N-terminal GST; dsDNA, one strand shown
# T2 sequence: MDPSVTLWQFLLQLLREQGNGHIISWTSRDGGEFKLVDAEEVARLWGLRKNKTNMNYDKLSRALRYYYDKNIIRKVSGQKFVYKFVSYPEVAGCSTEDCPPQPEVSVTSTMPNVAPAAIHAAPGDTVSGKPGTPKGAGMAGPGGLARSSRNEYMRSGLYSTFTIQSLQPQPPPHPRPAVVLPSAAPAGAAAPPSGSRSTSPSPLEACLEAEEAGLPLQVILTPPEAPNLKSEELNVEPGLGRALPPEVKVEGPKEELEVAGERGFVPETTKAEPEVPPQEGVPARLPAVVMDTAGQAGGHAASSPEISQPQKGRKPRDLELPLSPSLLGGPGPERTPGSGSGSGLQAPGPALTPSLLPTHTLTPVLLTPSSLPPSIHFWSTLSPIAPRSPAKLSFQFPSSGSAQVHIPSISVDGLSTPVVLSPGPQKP
# How it was run: as §1
# GABPA = target: T3, GABPA (Homo sapiens, UniProt Q06546 1-454); conditions: protein: recombinant; tags: N-terminal GST; dsDNA, one strand shown
# T3 sequence: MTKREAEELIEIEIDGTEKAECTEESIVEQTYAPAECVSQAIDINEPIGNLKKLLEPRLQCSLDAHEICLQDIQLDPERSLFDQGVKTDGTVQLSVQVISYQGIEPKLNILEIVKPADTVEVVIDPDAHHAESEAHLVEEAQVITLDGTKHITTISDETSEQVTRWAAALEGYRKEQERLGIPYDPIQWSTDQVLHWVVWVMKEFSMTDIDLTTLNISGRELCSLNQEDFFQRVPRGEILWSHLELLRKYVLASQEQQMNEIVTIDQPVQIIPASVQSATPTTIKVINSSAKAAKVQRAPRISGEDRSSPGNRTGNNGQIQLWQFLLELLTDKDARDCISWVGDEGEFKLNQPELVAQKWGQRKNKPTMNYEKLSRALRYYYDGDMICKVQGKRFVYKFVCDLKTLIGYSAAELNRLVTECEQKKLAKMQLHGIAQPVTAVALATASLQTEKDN
# How it was run: as §1
# ERG = target: T4, ERG (Homo sapiens, UniProt P11308 1-479); conditions: protein: recombinant; tags: N-terminal GST; dsDNA, one strand shown
# T4 sequence: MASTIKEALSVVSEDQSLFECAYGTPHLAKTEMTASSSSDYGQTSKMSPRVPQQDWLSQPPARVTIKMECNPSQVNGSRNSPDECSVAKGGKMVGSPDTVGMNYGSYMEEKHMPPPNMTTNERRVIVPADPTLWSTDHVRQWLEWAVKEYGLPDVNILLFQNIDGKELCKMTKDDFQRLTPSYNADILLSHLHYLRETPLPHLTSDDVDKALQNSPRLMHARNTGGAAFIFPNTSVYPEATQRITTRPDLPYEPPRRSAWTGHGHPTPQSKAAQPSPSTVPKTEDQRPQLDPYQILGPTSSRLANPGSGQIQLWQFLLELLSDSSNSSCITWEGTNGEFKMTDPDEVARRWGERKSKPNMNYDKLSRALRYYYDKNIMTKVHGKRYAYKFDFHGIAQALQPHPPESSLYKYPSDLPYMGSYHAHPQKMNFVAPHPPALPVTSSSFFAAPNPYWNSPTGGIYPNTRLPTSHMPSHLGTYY
# How it was run: as §1
# ELF1 = ELF1 (Homo sapiens, UniProt P32519 1-619); conditions: protein: recombinant; tags: N-terminal GST; dsDNA, one strand shown
# How it was run: as §1
# EHF = target: T5, EHF (Homo sapiens, UniProt Q9NZC4 1-300); conditions: protein: recombinant; tags: N-terminal GST; dsDNA, one strand shown
# T5 sequence: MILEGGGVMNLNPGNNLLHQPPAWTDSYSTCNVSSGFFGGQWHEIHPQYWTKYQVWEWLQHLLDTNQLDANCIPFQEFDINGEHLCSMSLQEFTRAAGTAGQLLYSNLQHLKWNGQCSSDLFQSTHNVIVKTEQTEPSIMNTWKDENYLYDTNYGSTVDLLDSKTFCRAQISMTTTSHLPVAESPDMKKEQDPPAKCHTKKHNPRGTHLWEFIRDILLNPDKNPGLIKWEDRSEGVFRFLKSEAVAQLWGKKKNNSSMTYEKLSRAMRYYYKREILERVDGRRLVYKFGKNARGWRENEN
# How it was run: as §1
# SPI1 = SPI1 (Homo sapiens, UniProt P17947 1-270); conditions: protein: recombinant; tags: N-terminal GST; dsDNA, one strand shown
# How it was run: as §1
# SPIB = SPIB (Homo sapiens, UniProt Q01892 1-262); conditions: protein: recombinant; tags: N-terminal GST; dsDNA, one strand shown
# How it was run: as §1
# ELK3 = target: T6, ELK3 (Homo sapiens, UniProt P41970 1-407); conditions: protein: recombinant; tags: N-terminal GST; dsDNA, one strand shown
# T6 sequence: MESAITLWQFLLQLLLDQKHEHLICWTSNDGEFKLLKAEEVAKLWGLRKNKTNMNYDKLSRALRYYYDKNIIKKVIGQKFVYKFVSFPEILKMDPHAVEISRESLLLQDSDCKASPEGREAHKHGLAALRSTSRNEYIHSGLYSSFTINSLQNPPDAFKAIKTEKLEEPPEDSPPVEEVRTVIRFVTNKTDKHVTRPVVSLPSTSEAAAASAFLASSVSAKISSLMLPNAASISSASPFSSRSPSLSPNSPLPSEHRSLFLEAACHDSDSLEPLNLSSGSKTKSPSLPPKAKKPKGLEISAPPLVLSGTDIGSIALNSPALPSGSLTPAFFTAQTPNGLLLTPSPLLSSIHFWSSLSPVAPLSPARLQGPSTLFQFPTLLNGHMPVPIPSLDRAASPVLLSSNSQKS
# How it was run: as §1
# FEV = target: T7, FEV (Homo sapiens, UniProt Q99581 1-238); conditions: protein: recombinant; tags: N-terminal GST; dsDNA, one strand shown
# T7 sequence: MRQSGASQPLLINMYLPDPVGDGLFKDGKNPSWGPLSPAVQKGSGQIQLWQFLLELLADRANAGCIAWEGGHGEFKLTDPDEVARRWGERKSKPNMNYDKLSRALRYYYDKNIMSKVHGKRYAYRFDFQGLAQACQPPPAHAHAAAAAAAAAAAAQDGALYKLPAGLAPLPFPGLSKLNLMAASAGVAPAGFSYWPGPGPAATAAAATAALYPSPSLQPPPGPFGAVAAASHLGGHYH
# How it was run: as §1
# ETV5 = ETV5 (Homo sapiens, UniProt P41161 1-510); conditions: protein: recombinant; tags: N-terminal GST; dsDNA, one strand shown
# How it was run: as §1
# HSF1 = HSF1 (Homo sapiens, UniProt Q00613 1-529); conditions: protein: recombinant; tags: N-terminal GST; chain copies: 3; dsDNA, one strand shown
# How it was run: as §1
# SPIC = target: T8, SPIC (Homo sapiens, UniProt Q8N5J4 1-248); conditions: protein: recombinant; tags: N-terminal GST; dsDNA, one strand shown
# T8 sequence: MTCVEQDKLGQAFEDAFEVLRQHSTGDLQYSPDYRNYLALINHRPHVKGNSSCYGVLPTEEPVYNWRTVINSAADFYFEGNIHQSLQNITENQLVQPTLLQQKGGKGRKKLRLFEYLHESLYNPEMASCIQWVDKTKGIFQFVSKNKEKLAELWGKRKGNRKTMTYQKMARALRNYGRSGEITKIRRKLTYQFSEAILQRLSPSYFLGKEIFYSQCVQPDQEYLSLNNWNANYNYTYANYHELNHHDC
# How it was run: as §1
# ELF4 = ELF4 (Homo sapiens, UniProt Q99607 1-663); conditions: protein: recombinant; tags: N-terminal GST; dsDNA, one strand shown
# How it was run: as §1
# ELK4 = target: T9, ELK4 (Homo sapiens, UniProt P28324-2 1-405); conditions: protein: recombinant; tags: N-terminal GST; dsDNA, one strand shown
# T9 sequence: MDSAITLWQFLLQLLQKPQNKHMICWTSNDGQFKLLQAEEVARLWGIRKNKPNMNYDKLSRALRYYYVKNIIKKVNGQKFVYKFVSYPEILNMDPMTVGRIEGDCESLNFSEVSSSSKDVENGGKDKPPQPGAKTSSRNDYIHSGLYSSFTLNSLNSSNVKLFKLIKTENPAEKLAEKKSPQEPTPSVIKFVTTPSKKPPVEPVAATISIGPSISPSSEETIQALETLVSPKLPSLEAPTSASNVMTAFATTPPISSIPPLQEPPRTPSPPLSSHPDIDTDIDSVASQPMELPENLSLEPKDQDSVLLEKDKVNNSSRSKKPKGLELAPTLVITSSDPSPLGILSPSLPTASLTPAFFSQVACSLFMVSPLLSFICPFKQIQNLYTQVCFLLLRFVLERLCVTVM
# How it was run: as §1
# ETV2 = target: T10, ETV2 (Homo sapiens, UniProt O00321 1-342); conditions: protein: recombinant; tags: N-terminal GST; dsDNA, one strand shown
# T10 sequence: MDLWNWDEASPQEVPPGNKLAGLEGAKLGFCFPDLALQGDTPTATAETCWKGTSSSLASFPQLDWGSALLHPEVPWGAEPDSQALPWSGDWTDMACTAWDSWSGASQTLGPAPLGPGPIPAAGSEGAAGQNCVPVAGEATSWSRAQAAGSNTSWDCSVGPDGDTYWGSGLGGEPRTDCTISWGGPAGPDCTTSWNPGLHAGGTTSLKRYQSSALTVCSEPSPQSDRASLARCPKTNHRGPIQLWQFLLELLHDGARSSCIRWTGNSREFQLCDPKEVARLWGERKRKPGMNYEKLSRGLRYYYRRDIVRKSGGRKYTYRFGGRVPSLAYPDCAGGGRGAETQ
# How it was run: as §1
# ELF3 = target: T11, ELF3 (Homo sapiens, UniProt P78545 1-371); conditions: protein: recombinant; tags: N-terminal GST; dsDNA, one strand shown
# T11 sequence: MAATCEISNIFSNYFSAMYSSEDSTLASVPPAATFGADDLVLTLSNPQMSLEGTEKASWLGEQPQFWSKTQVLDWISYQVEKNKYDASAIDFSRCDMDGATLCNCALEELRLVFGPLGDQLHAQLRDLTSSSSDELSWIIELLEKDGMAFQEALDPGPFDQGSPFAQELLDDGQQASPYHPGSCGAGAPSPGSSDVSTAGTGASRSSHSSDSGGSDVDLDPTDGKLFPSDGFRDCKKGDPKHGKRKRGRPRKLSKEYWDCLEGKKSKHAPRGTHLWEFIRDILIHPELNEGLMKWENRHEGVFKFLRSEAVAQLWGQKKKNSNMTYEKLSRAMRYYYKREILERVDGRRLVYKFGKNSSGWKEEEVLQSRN
# How it was run: as §1
# CRX = CRX (Homo sapiens, UniProt O43186 1-299); conditions: protein: recombinant; tags: N-terminal GST; dsDNA, one strand shown
# How it was run: as §1
# ETV1 = ETV1 (Homo sapiens, UniProt P50549 1-477); conditions: protein: recombinant; tags: N-terminal GST; dsDNA, one strand shown
# How it was run: as §1
# Chain of ETV1 (P50549 whole entry): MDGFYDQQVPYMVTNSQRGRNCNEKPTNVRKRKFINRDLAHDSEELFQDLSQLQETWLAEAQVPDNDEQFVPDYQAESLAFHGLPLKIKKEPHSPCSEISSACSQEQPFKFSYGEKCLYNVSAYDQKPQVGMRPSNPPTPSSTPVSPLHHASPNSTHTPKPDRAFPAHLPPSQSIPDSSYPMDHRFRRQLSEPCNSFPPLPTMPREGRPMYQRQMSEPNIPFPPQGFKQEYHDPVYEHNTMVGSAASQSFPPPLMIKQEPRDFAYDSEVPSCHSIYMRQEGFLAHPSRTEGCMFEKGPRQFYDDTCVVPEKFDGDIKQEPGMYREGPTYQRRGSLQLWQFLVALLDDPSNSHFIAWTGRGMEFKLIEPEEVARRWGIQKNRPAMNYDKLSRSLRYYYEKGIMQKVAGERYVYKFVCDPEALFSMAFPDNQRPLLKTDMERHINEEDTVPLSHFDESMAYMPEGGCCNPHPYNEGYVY
# Chain of ELF4 (Q99607 whole entry): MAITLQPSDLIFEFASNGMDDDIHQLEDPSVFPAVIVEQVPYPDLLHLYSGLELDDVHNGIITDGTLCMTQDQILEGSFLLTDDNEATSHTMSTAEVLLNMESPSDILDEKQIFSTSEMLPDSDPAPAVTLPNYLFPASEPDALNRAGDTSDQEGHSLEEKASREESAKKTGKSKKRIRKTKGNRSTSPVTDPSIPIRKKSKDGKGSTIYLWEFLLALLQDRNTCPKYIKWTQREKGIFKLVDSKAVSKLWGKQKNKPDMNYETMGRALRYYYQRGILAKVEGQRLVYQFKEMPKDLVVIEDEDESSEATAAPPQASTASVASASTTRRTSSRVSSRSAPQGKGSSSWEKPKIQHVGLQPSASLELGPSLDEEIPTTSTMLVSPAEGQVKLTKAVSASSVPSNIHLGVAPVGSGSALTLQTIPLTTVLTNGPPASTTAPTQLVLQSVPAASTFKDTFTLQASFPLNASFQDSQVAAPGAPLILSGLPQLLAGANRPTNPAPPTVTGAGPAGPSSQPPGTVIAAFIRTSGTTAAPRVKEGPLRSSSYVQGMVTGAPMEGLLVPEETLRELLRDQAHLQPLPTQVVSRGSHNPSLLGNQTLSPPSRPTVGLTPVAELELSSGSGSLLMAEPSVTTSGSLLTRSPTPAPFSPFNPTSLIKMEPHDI
# Chain of SPIB (Q01892 whole entry): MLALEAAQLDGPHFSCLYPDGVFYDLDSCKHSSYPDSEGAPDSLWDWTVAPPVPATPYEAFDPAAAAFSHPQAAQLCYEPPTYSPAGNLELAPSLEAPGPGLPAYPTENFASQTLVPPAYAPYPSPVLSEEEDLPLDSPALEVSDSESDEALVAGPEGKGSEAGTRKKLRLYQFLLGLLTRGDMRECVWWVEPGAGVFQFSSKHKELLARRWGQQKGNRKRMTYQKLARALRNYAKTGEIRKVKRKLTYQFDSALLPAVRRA
# Chain of ETV5 (P41161 whole entry): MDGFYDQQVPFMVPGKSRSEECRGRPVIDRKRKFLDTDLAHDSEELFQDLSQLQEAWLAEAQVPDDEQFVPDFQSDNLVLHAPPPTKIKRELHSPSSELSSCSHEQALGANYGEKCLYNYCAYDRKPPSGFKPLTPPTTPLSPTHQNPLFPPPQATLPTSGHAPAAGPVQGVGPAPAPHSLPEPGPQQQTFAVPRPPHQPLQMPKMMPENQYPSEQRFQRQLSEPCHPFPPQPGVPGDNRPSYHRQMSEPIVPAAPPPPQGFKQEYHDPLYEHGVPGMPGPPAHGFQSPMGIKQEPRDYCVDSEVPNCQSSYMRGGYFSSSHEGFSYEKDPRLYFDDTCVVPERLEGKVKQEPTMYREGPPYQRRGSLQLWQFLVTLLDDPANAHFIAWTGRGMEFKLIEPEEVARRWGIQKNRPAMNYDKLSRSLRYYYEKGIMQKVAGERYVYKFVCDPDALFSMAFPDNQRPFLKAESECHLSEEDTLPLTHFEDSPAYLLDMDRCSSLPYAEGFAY
# Chain of HSF1 (Q00613 whole entry): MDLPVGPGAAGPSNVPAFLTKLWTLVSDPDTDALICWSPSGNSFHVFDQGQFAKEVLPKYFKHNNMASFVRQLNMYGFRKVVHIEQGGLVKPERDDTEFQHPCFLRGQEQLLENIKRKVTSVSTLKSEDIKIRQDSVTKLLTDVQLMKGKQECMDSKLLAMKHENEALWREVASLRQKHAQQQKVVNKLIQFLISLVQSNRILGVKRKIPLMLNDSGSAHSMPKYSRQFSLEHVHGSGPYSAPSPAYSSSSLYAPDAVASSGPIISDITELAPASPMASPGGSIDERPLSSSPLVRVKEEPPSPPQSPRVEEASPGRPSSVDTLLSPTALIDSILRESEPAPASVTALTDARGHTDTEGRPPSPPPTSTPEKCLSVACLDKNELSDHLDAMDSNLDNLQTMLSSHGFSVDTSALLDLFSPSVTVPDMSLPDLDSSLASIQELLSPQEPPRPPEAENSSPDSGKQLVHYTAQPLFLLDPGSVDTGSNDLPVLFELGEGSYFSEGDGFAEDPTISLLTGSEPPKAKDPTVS
# Chain of ELF1 (P32519 whole entry): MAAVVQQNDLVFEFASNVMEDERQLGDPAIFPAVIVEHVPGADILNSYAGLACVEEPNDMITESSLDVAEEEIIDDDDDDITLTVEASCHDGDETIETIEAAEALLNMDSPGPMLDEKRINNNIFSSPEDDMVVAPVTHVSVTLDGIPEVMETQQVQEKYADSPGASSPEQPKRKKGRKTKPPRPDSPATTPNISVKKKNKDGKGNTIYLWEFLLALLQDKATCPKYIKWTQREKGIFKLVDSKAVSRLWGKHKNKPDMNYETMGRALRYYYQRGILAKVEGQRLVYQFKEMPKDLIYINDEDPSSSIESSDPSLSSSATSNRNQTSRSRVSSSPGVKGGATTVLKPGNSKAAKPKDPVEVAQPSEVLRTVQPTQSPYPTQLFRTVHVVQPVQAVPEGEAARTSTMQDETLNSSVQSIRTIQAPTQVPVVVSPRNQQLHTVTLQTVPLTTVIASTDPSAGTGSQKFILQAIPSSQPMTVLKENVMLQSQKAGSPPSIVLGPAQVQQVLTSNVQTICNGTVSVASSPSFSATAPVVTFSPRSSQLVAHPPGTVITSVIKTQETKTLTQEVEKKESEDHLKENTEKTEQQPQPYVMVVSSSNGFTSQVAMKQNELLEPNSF
# Chain of CRX (O43186 whole entry): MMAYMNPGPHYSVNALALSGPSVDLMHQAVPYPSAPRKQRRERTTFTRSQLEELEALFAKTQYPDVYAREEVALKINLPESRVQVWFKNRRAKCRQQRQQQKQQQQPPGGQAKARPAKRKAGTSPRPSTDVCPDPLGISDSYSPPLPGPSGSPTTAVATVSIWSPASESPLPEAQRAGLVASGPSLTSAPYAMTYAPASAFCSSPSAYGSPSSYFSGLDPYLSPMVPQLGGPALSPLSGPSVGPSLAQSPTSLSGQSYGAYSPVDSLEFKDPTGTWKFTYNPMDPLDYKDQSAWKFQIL
sequence,measurement,setting,value
TACATA,binding signal,FLI1,"1.18 fold enrichment (6-mer frequency, TF over GST control)"
same,binding signal,ELK1,"1.19 fold enrichment (6-mer frequency, TF over GST control)"
same,binding signal,GABPA,"1.22 fold enrichment (6-mer frequency, TF over GST control)"
same,binding signal,ERG,"1.24 fold enrichment (6-mer frequency, TF over GST control)"
same,binding signal,ELF1,"1.18 fold enrichment (6-mer frequency, TF over GST control)"
same,binding signal,EHF,"1.17 fold enrichment (6-mer frequency, TF over GST control)"
same,binding signal,SPI1,"1.15 fold enrichment (6-mer frequency, TF over GST control)"
same,binding signal,SPIB,"1.22 fold enrichment (6-mer frequency, TF over GST control)"
same,binding signal,ELK3,"1.19 fold enrichment (6-mer frequency, TF over GST control)"
same,binding signal,FEV,"1.21 fold enrichment (6-mer frequency, TF over GST control)"
same,binding signal,ETV5,"1.24 fold enrichment (6-mer frequency, TF over GST control)"
same,binding signal,HSF1,"1.15 fold enrichment (6-mer frequency, TF over GST control)"
same,binding signal,SPIC,"1.36 fold enrichment (6-mer frequency, TF over GST control)"
same,binding signal,ELF4,"1.22 fold enrichment (6-mer frequency, TF over GST control)"
same,binding signal,ELK4,"1.22 fold enrichment (6-mer frequency, TF over GST control)"
same,binding signal,ETV2,"1.24 fold enrichment (6-mer frequency, TF over GST control)"
same,binding signal,ELF3,"1.18 fold enrichment (6-mer frequency, TF over GST control)"
same,binding signal,CRX,"1.27 fold enrichment (6-mer frequency, TF over GST control)"
same,binding signal,ETV1,"1.25 fold enrichment (6-mer frequency, TF over GST control)"
